Inconclusive results are not listed. Calls of active or inactive are those of the source. The call rests on the fitted dose curve; in most records, active means well fitted curve in the direction sought with a large enough effect; inconclusive means small, poorly fitted or top-dose-only effect, or another doubt; inactive means no such curve, though single readings can be large; an effect the other way counts as inactive or inconclusive.
Experiments:
[1] = Cell Viability - LYMP2-004 (AID 966); further: nearly all actives have a fitted effect of over 65% in size
Procedure, shortened: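 Human lymphoblastoid cells (2500/well) in complete medium were treated with compounds for 24 hr at 37 C, then intracellular ATP was measured by CellTiter-Glo luminescence. AC50 values came from Hill-equation fits of concentration-response data.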

[2] = Cell Viability - LYMP2-005 (AID 967); further: series mostly up to about 92 µM
Procedure, shortened: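 qHTS viability screen in LYMP2-005 cells: 24 h at 37 C with compound, ATP luminescence via CellTiter-Glo, AC50 from Hill curves.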

[3] = Cell Viability - LYMP2-009 (AID 968); further: series mostly up to about 92 µM; nearly all actives have a fitted effect of over 55% in size
[4] = Cell Viability - LYMP2-011 (AID 969); further: nearly all actives have a fitted effect of over 60% in size
Procedure, shortened: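 Human lymphoblastoid cells (2500/well) were plated in complete medium, preincubated 5 hr at 37 C, then exposed to compounds for 24 hr at 37 C. Intracellular ATP was read by CellTiter-Glo luminescence, and AC50 came from Hill-equation concentration-response fits.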

[5] = Cell Viability - LYMP2-013 (AID 970); further: series mostly up to about 92 µM; nearly all actives have a fitted effect of over 55% in size
Procedure, shortened: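 Human lymphoblastoid cells, 2500/well, were preincubated 5 hr at 37 C, then treated with compounds for 24 hr at 37 C in complete medium. Intracellular ATP was read by CellTiter-Glo luminescence; AC50 from Hill-equation fits of concentration-response data.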

[6] = Cell Viability - LYMP2-015 (AID 971); further: nearly all actives have a fitted effect of over 55% in size
Procedure, shortened: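 Human lymphoblastoid cells (2500/well) in complete medium were preincubated 5 hr at 37 C, then compound-treated 24 hr at 37 C. Intracellular ATP was read by CellTiter-Glo luminescence after 30 min at room temperature; AC50 came from Hill-equation concentration-response fits.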

[7] = Cell Viability - LYMP2-017 (AID 972); further: series mostly up to about 92 µM; nearly all actives have a fitted effect of over 55% in size
Procedure, shortened: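 Human lymphoblastoid cells (2500/well) were seeded in complete medium, held 5 hr at 37 C, then exposed to compounds for 24 hr at 37 C. Intracellular ATP was read by CellTiter-Glo luminescence after 30 min at room temperature, with AC50 values from Hill-equation fits.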

[8] = Cell Viability - LYMP2-019 (AID 973); further: nearly all actives have a fitted effect of over 55% in size
Procedure, shortened: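 Human lymphoblastoid cells were seeded at 2500 cells/well, preincubated 5 hr at 37 C, then exposed to compounds for 24 hr at 37 C in complete medium. Intracellular ATP was measured by CellTiter-Glo luminescence; AC50 from Hill fits.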

[9] = Cell Viability - LYMP2-021 (AID 974)
Procedure, shortened: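 Human lymphoblastoid cells (2500/well) were preincubated 5 hr at 37 C, then exposed to compounds for 24 hr at 37 C in complete medium. Intracellular ATP was read by CellTiter-Glo luminescence; AC50 came from Hill-equation fits of concentration-response data.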

[10] = Cell Viability - LYMP2-023 (AID 975)
Procedure, shortened: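 Human lymphoblastoid cells (2500/well) were preincubated 5 hr at 37 C, then exposed to compounds for 24 hr at 37 C in complete medium. Cellular ATP was read by CellTiter-Glo luminescence, and AC50 came from Hill-equation fits.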

Measured: Potency

C[C@@H]1O[C@@H](O[C@@H]2[C@@H](O)[C@H](OCCc3ccc(O)c(O)c3)O[C@H](CO[C@@H]3O[C@H](CO)[C@@H](O)[C@H](O)[C@H]3O)[C@H]2OC(=O)/C=C/c2ccc(O)c(O)c2)[C@H](O)[C@H](O)[C@H]1O
inactive: all assays above

CC1CCCO1 (stereo unspecified)
not listed: [9] | [10]
inactive: all other assays above

CCNc1cc(O)ccc1C
inactive: all assays above

CCC=O
inactive: all assays above

Cc1cc([N+](=O)[O-])ccc1N
not listed: [9] | [10]
inactive: all other assays above

CCC1CO1 (stereo unspecified)
not listed: [9] | [10]
inactive: all other assays above

CCNS(=O)(=O)c1ccc(C)cc1
not listed: [10]
inactive: all other assays above

Cc1c(C(=O)O)cccc1[N+](=O)[O-]
not listed: [10]
inactive: all other assays above

Cc1ccc(S(=O)(=O)NC2CCCCC2)cc1
inactive: all assays above

COCCOC(=O)c1ccccc1C(=O)OCCOC
inactive: all assays above

C=Cc1ccc(C=C)cc1
not listed: [10]
inactive: all other assays above

C=CC(=O)OCCCC
inactive: all assays above

O=C(O)c1ccccc1[N+](=O)[O-]
not listed: [10]
inactive: all other assays above

Cc1ccc(C(C)(C)C)cc1
inactive: all assays above

CC(=O)c1ccccn1
not listed: [10]
inactive: all other assays above

Cc1ccc2c(c1[N+](=O)[O-])C(=O)c1ccccc1C2=O
inactive: all assays above

Cc1cccc2cccnc12
inactive: all assays above

Cc1cccc([N+](=O)[O-])c1C(=O)O
inactive: all assays above

Nc1nc(CC(=O)O)cs1
inactive: all assays above

CCOc1ccc(NC(C)=O)cc1N
inactive: all assays above

C=Cc1ccccc1C=C
inactive: all assays above

C=CCn1c(=O)n(CC=C)c(=O)n(CC=C)c1=O
not listed: [10]
inactive: all other assays above

CCCCC(CC)C(=O)O (stereo unspecified)
inactive: all assays above

CC(=O)CCc1ccccc1
inactive: all assays above

Cc1ccc(C)c(O)c1
not listed: [10]
inactive: all other assays above

Cc1ccc(CO)cc1
inactive: all assays above

Cc1ccc2nc(-c3ccc(N)cc3)sc2c1S(=O)(=O)O
not listed: [9] | [10]
inactive: all other assays above

Nc1ccc(F)cc1F
inactive: all assays above

Cc1ccc(C#N)cc1
not listed: [10]
inactive: all other assays above

Cc1ccc(N(C)C)cc1
inactive: all assays above

Nc1cccc(S(=O)(=O)O)c1
inactive: all assays above

CCCCCCCN
inactive: all assays above

CCCCCO
inactive: all assays above

BrC/C=C/CBr
inactive: all assays above

O=Cc1ccc(Cl)cc1
inactive: all assays above

Cc1ccc(Cl)cc1
not listed: [9] | [10]
inactive: all other assays above

OC(CCl)CCl
inactive: all assays above

C=C(C)C(=O)OC
inactive: all assays above

Nc1cccc2c(=O)[nH][nH]c(=O)c12
not listed: [10]
inactive: all other assays above

O=Cc1cccc(Br)c1
inactive: all assays above

CC(C)C(C)C
inactive: all assays above

CC(C=O)Cc1ccc(C(C)(C)C)cc1 (stereo unspecified)
inactive: all assays above

CC/C(C)=N/O
inactive: all assays above

O=C1CCCCC1
inactive: all assays above

CC(N)CN (stereo unspecified)
inactive: all assays above

CCCCCCCCCCCCOCC1CO1 (stereo unspecified)
inactive: all assays above

O=C(Cl)c1c(Cl)cccc1Cl
inactive: all assays above

CC(=O)OCCC(C)C
inactive: all assays above

NC(=O)CCCCC(N)=O
inactive: all assays above

O=CNc1ccccc1
inactive: all assays above

CN(C)CCCCl
inactive: all assays above

O=C(O)c1c(Cl)cccc1Cl
inactive: all assays above

Clc1ccc(Cl)c(Cl)c1Cl
inactive: all assays above

FC(F)(F)c1ccccc1Cl
inactive: all assays above

Nc1cc([N+](=O)[O-])ccc1C(=O)O
inactive: all assays above

Cc1cccc(Br)c1
inactive: all assays above

CNc1ccc([N+](=O)[O-])cc1
inactive: all assays above
